Experimental data: the supplement of paper PMC10849652
Of roughly 7,900 targets only a part is listed; those with a hit were picked by preference. About 0.6% of all pairs of compound and target were hits.

What was measured:
Assay in all cases: log2 fold change, soluble protein after heating vs DMSO (PISA); higher = thermal stabilisation; K562 cells, 10 uM, 30 min; active = over 0.2 and 3.5 SD of the protein, either way, in both replicates (recomputed)
IRAK-1-4 Inhibitor I = compound: C1COCCN1CCN2C3=CC=CC=C3N=C2NC(=O)C4=CC(=CC=C4)[N+](=O)[O-] [IRAK-1-4 Inhibitor I]
In short: (§1)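 K562 cells at 2×10^6 cells/mL were treated with 10 μM compound for 30 min. Aliquots were heated for 3 min across 48°C-58°C, pooled, and extracted in PBS with 0.5% NP-40 at 4°C; soluble protein was the supernatant after 21,000xg for 90 min. Soluble protein was quantified by TMTpro 16plex LC-MS/MS with channel sums equalised, and reported as log2 fold change in thermal stability against DMSO controls, with values from duplicates.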

ibrutinib = compound: C=CC(=O)N1CCC[C@@H](n2nc(-c3ccc(Oc4ccccc4)cc3)c3c(N)ncnc32)C1 [ibrutinib]
In short: as §1

[1] = compound: CC(=O)c1cnc2ccc(-c3cc(Cl)c(O)c(Cl)c3)nc2c1N[C@H]1CC[C@H](CN(C)C)CC1
In short: as §1

ralimetinib = compound: CC(C)(C)Cn1c(N)nc2ccc(-c3[nH]c(C(C)(C)C)nc3-c3ccc(F)cc3)nc21 [ralimetinib]
In short: as §1

[2] = compound: CC(C)(O)CC(=O)NCCn1ccc2ncnc(Nc3ccc(Oc4cccc(C(F)(F)F)c4)c(Cl)c3)c21
In short: as §1

[3] = compound: CC(C)C1=C2N=C(C=C(N2N=C1)NCC3=CC=CC=C3)NCCCCCCN
In short: as §1

[4] = compound: CC(C)C[C@@H](C=O)NC(=O)[C@H](CC(C)C)NC(=O)[C@H](CC(C)C)NC(=O)OCc1ccccc1
In short: as §1

pinometostat = compound: CC(C)N(C[C@H]1O[C@@H](n2cnc3c(N)ncnc32)[C@H](O)[C@@H]1O)[C@H]1C[C@@H](CCc2nc3cc(C(C)(C)C)ccc3[nH]2)C1 [pinometostat]
In short: as §1

[5] = compound: CC1=C(C(CC(=O)N1)C2=CC=C(C=C2)C(F)(F)F)C(=O)NC3=C(C=C4C(=C3)C=NN4)F
In short: as §1

[6] = compound: CC1=C(C2=C(C=C1)C(=O)C3=CC=CC=C3N2CCCN)C
In short: as §1

Measured: log2 fold change

PTPN12 (UniProt Q05209)
active: [1] 0.264
inactive: IRAK-1-4 Inhibitor I -0.011 | ibrutinib -0.008 | ralimetinib 0.004 | [2] 0.039 | [3] -0.101 | [4] 0.057 | pinometostat 0.045 | [5] -0.004 | [6] 0.004

PSMD6 (UniProt Q15008)
active: [4] -0.221
inactive: IRAK-1-4 Inhibitor I -0.037 | ibrutinib -0.036 | [1] 0.081 | ralimetinib 0.087 | [2] 0.05 | [3] 0.038 | pinometostat 0.047 | [5] 0.028 | [6] 0.012

PRIM2 (UniProt P49643)
UniProt P49643, sequence (P49643 whole entry, looked up): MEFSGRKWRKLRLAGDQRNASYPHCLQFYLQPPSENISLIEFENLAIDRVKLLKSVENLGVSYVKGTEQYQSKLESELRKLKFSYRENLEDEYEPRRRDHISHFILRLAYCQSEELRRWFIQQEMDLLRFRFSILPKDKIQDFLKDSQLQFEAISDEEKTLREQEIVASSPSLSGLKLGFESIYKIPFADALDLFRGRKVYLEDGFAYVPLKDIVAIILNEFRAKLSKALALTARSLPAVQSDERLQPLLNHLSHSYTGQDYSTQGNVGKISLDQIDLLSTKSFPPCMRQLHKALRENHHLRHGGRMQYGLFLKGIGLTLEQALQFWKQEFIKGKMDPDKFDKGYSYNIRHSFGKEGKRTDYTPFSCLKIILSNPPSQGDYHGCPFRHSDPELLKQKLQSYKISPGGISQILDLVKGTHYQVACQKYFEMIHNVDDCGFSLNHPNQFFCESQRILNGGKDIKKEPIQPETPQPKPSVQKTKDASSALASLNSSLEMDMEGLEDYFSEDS
inactive: IRAK-1-4 Inhibitor I -0.043 | ibrutinib -0.04 | [1] -0.065 | ralimetinib -0.058 | [2] -0.265 | [3] -0.213 | [4] 0.074 | pinometostat 0.005 | [5] 0 | [6] 0.059

POLR2B (UniProt P30876)
inactive: IRAK-1-4 Inhibitor I -0.095 | ibrutinib -0.002 | ralimetinib 0.066 | [2] -0.047 | [3] 0.08 | [4] 0.03 | pinometostat 0.037 | [5] -0.031 | [6] 0.03
active: [1] 0.262

PTPMT1 (UniProt Q8WUK0)
active: [3] -0.579
inactive: IRAK-1-4 Inhibitor I 0.018 | ibrutinib -0.05 | [1] -0.131 | ralimetinib -0.144 | [2] -0.083 | [4] 0.052 | pinometostat 0.013 | [5] 0.043 | [6] -0.057

PTRHD1 (UniProt Q6GMV3)
UniProt Q6GMV3, sequence (Q6GMV3 whole entry, looked up): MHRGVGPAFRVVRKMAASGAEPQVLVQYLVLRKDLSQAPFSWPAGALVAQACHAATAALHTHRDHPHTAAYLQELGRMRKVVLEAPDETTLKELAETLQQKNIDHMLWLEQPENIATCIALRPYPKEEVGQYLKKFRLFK
inactive: IRAK-1-4 Inhibitor I 0.155 | ibrutinib 0.004 | [1] -0.048 | ralimetinib -0.049 | [2] -0.022 | [3] 0.139 | [4] -0.01 | pinometostat 0.003 | [5] 0.054 | [6] 0.184

PBX2 (UniProt P40425)
inactive: IRAK-1-4 Inhibitor I -0.078 | ibrutinib 0.023 | [1] -0.122 | ralimetinib 0.04 | [2] -0.145 | [3] -0.184 | [4] 0.078 | pinometostat -0.058 | [5] 0.131 | [6] -0.005

POMK (UniProt Q9H5K3)
inactive: IRAK-1-4 Inhibitor I 0.046 | ibrutinib -0.036 | [1] -0.042 | ralimetinib 0.032 | [2] -0.024 | [3] -0.23 | [4] 0.027 | pinometostat 0.094 | [5] -0.009 | [6] 0.042

PLSCR1 (UniProt O15162)
inactive: IRAK-1-4 Inhibitor I -0.003 | ibrutinib 0.002 | [1] -0.025 | ralimetinib -0.046 | [2] 0.047 | [3] 0.031 | [4] -0.036 | pinometostat -0.015 | [5] -0.011 | [6] 0.031

PRKAR2B (UniProt P31323)
inactive: IRAK-1-4 Inhibitor I -0.038 | ibrutinib -0.011 | ralimetinib -0.039 | [2] -0.007 | [3] -0.068 | [4] 0.044 | pinometostat 0.108 | [5] -0.075 | [6] 0.022
active: [1] -0.833

PPP2R5A (UniProt Q15172)
UniProt Q15172, sequence (Q15172 whole entry, looked up): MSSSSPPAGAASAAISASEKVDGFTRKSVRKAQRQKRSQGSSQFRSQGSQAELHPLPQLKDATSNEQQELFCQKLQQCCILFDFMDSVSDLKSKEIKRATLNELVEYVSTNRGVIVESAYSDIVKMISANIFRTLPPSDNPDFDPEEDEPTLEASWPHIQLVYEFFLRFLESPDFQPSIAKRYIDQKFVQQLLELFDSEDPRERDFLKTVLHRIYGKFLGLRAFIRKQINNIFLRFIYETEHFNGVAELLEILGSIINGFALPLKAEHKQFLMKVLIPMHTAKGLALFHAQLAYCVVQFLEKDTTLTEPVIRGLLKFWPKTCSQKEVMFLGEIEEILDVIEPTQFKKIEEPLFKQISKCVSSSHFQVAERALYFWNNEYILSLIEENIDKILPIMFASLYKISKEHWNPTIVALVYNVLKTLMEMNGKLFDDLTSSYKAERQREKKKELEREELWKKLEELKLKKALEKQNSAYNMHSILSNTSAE
inactive: IRAK-1-4 Inhibitor I 0.005 | ibrutinib -0.024 | [1] 0.004 | ralimetinib 0.066 | [2] -0.16 | [3] -0.193 | [4] 0.023 | pinometostat 0.025 | [5] 0.02 | [6] 0.071

PRPF38B (UniProt Q5VTL8)
UniProt Q5VTL8, sequence (Q5VTL8 whole entry, looked up): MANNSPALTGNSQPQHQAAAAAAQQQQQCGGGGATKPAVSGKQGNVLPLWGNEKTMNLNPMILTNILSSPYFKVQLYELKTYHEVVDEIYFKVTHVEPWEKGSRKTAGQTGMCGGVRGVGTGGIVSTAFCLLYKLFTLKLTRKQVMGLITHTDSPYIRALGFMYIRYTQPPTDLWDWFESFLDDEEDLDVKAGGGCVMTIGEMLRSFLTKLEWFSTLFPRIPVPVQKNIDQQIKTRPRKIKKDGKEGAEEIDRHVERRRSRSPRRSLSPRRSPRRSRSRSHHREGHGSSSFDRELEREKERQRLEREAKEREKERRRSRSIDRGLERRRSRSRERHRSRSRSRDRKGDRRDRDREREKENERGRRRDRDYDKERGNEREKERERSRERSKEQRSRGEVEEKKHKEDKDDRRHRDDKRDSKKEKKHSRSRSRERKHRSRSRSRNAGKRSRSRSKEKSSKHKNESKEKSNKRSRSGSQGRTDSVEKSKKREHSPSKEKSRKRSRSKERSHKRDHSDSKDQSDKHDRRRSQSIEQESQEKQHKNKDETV
inactive: IRAK-1-4 Inhibitor I -0.158 | ibrutinib -0.005 | ralimetinib -0.025 | [2] 0.045 | [3] -0.06 | [4] 0.03 | pinometostat -0.029 | [5] -0.007 | [6] 0.159
active: [1] -0.646

PDIK1L (UniProt Q8N165)
UniProt Q8N165, sequence (Q8N165 whole entry, looked up): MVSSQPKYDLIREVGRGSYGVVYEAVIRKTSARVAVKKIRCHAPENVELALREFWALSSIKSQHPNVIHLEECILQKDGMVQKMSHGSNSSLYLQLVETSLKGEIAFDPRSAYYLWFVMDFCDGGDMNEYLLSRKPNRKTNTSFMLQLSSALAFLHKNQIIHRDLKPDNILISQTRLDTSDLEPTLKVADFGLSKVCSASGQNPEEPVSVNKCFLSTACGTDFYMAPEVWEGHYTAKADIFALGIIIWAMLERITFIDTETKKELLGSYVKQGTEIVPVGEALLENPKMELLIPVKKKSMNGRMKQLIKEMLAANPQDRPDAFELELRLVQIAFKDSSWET
inactive: IRAK-1-4 Inhibitor I -0.006 | ibrutinib -0.205 | ralimetinib -0.173 | [2] 0.032 | [3] -0.139 | [4] 0.091 | pinometostat -0.012 | [5] 0.052 | [6] -0.197
active: [1] -0.693

PSMD7 (UniProt P51665)
active: [4] -0.216
inactive: IRAK-1-4 Inhibitor I 0.055 | ibrutinib -0.006 | [1] 0.028 | ralimetinib 0.01 | [2] 0.057 | [3] 0.019 | pinometostat 0.066 | [5] 0.034 | [6] -0.029

PKN2 (UniProt Q16513)
UniProt Q16513, sequence (Q16513 whole entry, looked up): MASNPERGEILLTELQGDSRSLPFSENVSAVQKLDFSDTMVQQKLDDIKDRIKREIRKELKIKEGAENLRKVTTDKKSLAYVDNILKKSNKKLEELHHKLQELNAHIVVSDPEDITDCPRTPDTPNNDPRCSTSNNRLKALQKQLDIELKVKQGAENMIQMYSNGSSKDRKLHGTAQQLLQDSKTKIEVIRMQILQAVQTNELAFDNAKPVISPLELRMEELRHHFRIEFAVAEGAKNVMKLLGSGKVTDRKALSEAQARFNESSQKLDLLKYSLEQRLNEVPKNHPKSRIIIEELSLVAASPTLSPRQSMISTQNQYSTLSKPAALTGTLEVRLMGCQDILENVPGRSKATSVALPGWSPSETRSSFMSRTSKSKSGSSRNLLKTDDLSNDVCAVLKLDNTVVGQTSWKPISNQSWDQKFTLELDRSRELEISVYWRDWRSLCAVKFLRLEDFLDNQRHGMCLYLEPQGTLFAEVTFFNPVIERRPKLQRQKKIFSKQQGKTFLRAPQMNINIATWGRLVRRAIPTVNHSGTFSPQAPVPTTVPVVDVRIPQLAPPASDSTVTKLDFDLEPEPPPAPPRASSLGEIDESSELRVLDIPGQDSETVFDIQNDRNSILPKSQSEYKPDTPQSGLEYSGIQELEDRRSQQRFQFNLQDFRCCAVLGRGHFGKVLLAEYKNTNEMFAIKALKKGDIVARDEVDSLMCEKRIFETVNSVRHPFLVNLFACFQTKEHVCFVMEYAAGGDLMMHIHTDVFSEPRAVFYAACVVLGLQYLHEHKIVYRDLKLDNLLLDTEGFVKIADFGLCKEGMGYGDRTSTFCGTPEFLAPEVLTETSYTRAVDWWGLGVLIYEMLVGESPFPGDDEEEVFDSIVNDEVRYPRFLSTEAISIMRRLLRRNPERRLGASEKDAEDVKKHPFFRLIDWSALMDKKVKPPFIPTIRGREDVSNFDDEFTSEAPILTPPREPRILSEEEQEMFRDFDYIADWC
inactive: IRAK-1-4 Inhibitor I -0.017 | ibrutinib -0.054 | ralimetinib 0.085 | [2] -0.042 | [3] -0.051 | [4] 0.085 | pinometostat 0.141 | [5] -0.025 | [6] -0.016
active: [1] -0.797

PLCL1 (UniProt Q15111)
inactive: IRAK-1-4 Inhibitor I -0.007 | ibrutinib 0.31 | [1] 0.08 | ralimetinib 0.125 | [2] -0.329 | [3] -0.102 | [4] 0.089 | pinometostat 0.365 | [5] -0.086 | [6] -0.193

PTRH2 (UniProt Q9Y3E5)
UniProt Q9Y3E5, sequence (Q9Y3E5 whole entry, looked up): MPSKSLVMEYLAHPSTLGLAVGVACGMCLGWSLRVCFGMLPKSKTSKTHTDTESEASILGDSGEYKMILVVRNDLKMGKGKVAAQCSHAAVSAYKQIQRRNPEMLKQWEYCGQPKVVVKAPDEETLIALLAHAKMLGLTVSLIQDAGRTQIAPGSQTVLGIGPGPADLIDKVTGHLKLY
inactive: IRAK-1-4 Inhibitor I 0.059 | ibrutinib 0.031 | [1] 0.075 | ralimetinib 0.085 | [2] -0.065 | [3] 0.062 | [4] -0.081 | pinometostat -0.033 | [5] -0.008 | [6] 0.017

PRIM1 (UniProt P49642)
inactive: IRAK-1-4 Inhibitor I -0.066 | ibrutinib -0.035 | [1] 0.007 | ralimetinib 0.048 | [2] -0.079 | [4] 0.046 | pinometostat 0.114 | [5] 0.026 | [6] -0.006
active: [3] -0.319

PISD (UniProt Q9UG56)
UniProt Q9UG56, sequence (Q9UG56 whole entry, looked up): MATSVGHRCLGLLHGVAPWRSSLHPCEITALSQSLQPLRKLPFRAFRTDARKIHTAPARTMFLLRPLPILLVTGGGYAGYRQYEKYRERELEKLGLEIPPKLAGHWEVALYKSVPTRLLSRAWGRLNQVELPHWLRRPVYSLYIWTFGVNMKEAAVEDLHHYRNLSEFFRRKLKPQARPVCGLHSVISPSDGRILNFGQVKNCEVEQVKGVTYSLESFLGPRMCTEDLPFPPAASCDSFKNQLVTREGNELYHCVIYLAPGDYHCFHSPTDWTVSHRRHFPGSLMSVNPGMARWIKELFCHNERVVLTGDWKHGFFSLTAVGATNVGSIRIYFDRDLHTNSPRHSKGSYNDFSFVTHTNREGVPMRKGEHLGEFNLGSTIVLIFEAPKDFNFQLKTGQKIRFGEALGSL
inactive: IRAK-1-4 Inhibitor I -0.013 | ibrutinib -0.038 | [1] -0.068 | ralimetinib 0.02 | [2] -0.066 | [3] 0.001 | [4] 0.005 | pinometostat -0.013 | [5] -0.039 | [6] 0.147

POLR3K (UniProt Q9Y2Y1)
UniProt Q9Y2Y1, sequence (Q9Y2Y1 whole entry, looked up): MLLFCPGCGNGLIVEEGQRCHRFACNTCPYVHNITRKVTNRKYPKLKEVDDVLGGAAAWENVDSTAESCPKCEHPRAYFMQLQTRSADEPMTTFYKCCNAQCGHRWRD
inactive: IRAK-1-4 Inhibitor I 0.026 | ibrutinib 0.044 | [1] -0.013 | ralimetinib -0.084 | [2] -0.07 | [3] 0.124 | [4] 0.089 | pinometostat 0.043 | [5] 0.032 | [6] -0.039

PRUNE1 (UniProt Q86TP1)
inactive: IRAK-1-4 Inhibitor I 0.049 | ibrutinib -0.058 | [1] 0.012 | ralimetinib 0.017 | [2] -0.037 | [3] -0.129 | [4] 0.04 | pinometostat 0.08 | [5] -0.019 | [6] -0.021

PMM2 (UniProt O15305)
UniProt O15305, sequence (O15305 whole entry, looked up): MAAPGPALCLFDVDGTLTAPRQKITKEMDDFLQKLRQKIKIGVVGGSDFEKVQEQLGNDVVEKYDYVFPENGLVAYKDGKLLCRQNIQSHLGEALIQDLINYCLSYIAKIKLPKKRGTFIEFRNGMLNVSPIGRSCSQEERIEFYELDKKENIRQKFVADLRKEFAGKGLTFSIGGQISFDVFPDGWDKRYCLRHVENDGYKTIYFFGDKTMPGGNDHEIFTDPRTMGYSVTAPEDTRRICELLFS
inactive: IRAK-1-4 Inhibitor I 0.025 | ibrutinib -0.025 | [1] 0.012 | ralimetinib -0.1 | [2] 0.009 | [3] 0.089 | [4] -0.032 | pinometostat -0.029 | [5] 0.012 | [6] -0.015

PGM3 isoform 4 (UniProt O95394)
inactive: IRAK-1-4 Inhibitor I -0.007 | ibrutinib -0.016 | [1] -0.091 | ralimetinib 0.016 | [2] -0.08 | [3] -0.097 | [4] -0.002 | pinometostat 0.012 | [5] -0.021 | [6] 0.02

PLCB3 (UniProt Q01970)
inactive: IRAK-1-4 Inhibitor I -0.013 | ibrutinib -0.026 | [1] -0.017 | ralimetinib 0.014 | [2] -0.064 | [3] -0.138 | [4] -0.003 | pinometostat 0.01 | [5] -0.022 | [6] 0.004

PHKA1 (UniProt P46020)
inactive: IRAK-1-4 Inhibitor I -0.043 | ibrutinib -0.001 | [1] 0.306 | ralimetinib -0.03 | [2] -0.161 | [3] 0.011 | [4] 0.195 | pinometostat -0.023 | [5] 0.118 | [6] 0.022

PIP4K2B (UniProt P78356)
active: [1] 0.856
inactive: IRAK-1-4 Inhibitor I 0.254 | ibrutinib 0.01 | ralimetinib 0.005 | [2] -0.149 | [3] 0.033 | [4] -0.034 | pinometostat -0.014 | [5] -0.11 | [6] 0.065

PTGFRN (UniProt Q9P2B2)
active: [3] 0.222
inactive: IRAK-1-4 Inhibitor I 0.009 | ibrutinib 0.06 | [1] -0.111 | ralimetinib -0.029 | [2] -0.026 | [4] 0.07 | pinometostat 0.002 | [5] 0.006 | [6] 0.028

PARP1 (UniProt P09874)
UniProt P09874, sequence (P09874 whole entry, looked up): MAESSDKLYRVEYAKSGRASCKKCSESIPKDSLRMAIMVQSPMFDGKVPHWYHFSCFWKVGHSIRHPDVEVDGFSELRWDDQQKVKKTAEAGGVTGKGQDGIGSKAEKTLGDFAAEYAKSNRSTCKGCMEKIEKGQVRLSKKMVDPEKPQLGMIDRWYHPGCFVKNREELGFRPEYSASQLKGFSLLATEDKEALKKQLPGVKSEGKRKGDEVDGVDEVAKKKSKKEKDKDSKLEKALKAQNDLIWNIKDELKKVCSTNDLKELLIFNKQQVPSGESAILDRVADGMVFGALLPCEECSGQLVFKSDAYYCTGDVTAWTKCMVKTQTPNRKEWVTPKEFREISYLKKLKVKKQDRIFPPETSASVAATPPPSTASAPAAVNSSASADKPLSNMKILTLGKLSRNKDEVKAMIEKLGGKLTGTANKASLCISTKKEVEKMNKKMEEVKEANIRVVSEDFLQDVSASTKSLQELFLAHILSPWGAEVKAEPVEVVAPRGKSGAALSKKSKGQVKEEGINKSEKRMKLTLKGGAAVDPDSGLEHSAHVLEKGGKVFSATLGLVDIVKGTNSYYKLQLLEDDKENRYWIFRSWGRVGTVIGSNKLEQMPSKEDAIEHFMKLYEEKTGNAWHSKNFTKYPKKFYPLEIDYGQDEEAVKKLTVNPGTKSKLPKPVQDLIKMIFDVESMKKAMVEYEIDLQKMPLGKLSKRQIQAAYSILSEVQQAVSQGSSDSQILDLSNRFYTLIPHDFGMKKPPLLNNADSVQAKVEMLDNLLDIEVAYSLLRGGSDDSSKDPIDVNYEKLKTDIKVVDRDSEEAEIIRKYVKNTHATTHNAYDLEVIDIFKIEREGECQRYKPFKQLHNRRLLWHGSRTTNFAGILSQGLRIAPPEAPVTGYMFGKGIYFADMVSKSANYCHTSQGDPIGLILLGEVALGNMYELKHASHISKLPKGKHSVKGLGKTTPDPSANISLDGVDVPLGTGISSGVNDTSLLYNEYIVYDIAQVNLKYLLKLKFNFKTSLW
inactive: IRAK-1-4 Inhibitor I -0.068 | ibrutinib -0.027 | [1] -0.052 | ralimetinib 0.039 | [2] 0.108 | [3] -0.068 | [4] 0.018 | pinometostat -0.009 | [5] -0.004
active: [6] 0.578

PCNT (UniProt O95613)
inactive: IRAK-1-4 Inhibitor I 0.085 | ibrutinib -0.078 | [1] -0.079 | ralimetinib -0.113 | [2] -0.021 | [3] 0.053 | [4] 0.229 | pinometostat 0.069 | [5] 0.077 | [6] -0.018

PDE12 (UniProt Q6L8Q7)
inactive: IRAK-1-4 Inhibitor I 0.118 | ibrutinib 0.015 | [1] 0.085 | ralimetinib -0.036 | [2] -0.006 | [3] -0.032 | [4] 0.03 | pinometostat -0.031 | [5] 0.01 | [6] 0.033
